{
  "source": "PubChem BioAssay (EPA / NIEHS)",
  "key": {"[1]": {"experiment": "CCTE_Shafer_MEA_dev_firing_rate_mean: CCTE's Neural Network Formation Assay for Mean Firing Rate, Shafer Lab (AID 2284031)", "in_short": "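Extracellular spike frequency, AUC over DIV 5–12 recordings, in rat cortical neuron MEA cultures dosed from plating; loss direction vs DMSO.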"}, "[2]": {"experiment": "CCTE_Shafer_MEA_dev_per_burst_spike_percent: CCTE's Neural Network Formation Assay for Percent of Spikes in a Burst, Shafer Lab (AID 2284032)", "in_short": "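Value is trapezoidal AUC over recordings on days 5, 7, 9 and 12 of the well-mean fraction of spikes falling in single-electrode bursts; rat cortical cultures exposed continuously from plating, treatment renewed DIV 5 and 9, fitted downward against DMSO.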"}, "[3]": {"experiment": "CCTE_Shafer_MEA_dev_active_electrodes_number: CCTE's Neural Network Formation Assay for Number of Active Electrodes, Shafer Lab (AID 2284040; active means hit-call score of the fitted dose curve at least 0.9, where 1 is the maximum)", "in_short": "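Developing rat cortical networks on MEAs, exposed DIV 0–12. Value is the AUC of active-electrode counts (≥5 spikes/min) from days 5, 7, 9, 12, relative to DMSO.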"}, "[4]": {"experiment": "CCTE_Shafer_MEA_dev_burst_rate: CCTE's Neural Network Formation Assay for Burst Rate, Shafer Lab (AID 2284042)", "in_short": "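Primary rat cortical neurons on PEI-coated 48-well MEA plates (laminin added with cells at plating) (16 electrodes/well), exposed from plating to day 12, dosing renewed at DIV 5 and 9. Burst rate averaged over active electrodes, recorded DIV 5, 7, 9, 12, summarized as AUC; loss versus DMSO.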"}, "[5]": {"experiment": "CCTE_Shafer_MEA_dev_bursting_electrodes_number: CCTE's Neural Network Formation Assay for Number of Bursting Electrodes, Shafer Lab (AID 2284043; active means hit-call score of the fitted dose curve at least 0.9, where 1 is the maximum)", "in_short": "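Counted: electrodes with burst rate ≥1 per 2 min in each well. Cells: primary rat cortex, 1.5 x 10^5/well, on 16-electrode MEA wells. Exposure: DIV 0–12, compound renewed DIV 5 and 9. Recording days 5, 7, 9, 12; AUC vs DMSO baseline.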"}, "[6]": {"experiment": "CCTE_Shafer_MEA_dev_per_burst_interspike_interval: CCTE's Neural Network Formation Assay for Burst Interspike Interval, Shafer Lab (AID 2284044)", "in_short": "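Developmental network-formation MEA in primary rat cortical cultures with exposure spanning days 0–12. Within-burst ISI is averaged per well and integrated across recording days by area under the curve, with DMSO as negative control baseline.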"}, "[7]": {"experiment": "CCTE_Shafer_MEA_dev_burst_duration_mean: CCTE's Neural Network Formation Assay for Mean Burst Duration, Shafer Lab (AID 2284045)", "in_short": "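Network-formation assay in primary rat cortical neurons; treatment spans twelve days of development. Mean burst duration per well is integrated by trapezoidal AUC and fitted in the loss-of-signal direction against DMSO baseline.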"}, "[8]": {"experiment": "CCTE_Shafer_MEA_dev_interburst_interval_mean: CCTE's Neural Network Formation Assay for Mean Interburst Interval, Shafer Lab (AID 2284046)", "in_short": "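Recordings on days 5, 7, 9 and 12 give well-mean interburst interval across actively bursting electrodes, summarized as area under the curve. Cultures: rat cortical neurons, continuous exposure from day 0, compound renewed at feeds; decrease analyzed versus DMSO.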"}, "[9]": {"experiment": "CCTE_Shafer_MEA_dev_inter_network_spike_interval_mean: CCTE's Neural Network Formation Assay for Mean Inter-network Spike Interval, Shafer Lab (AID 2284047)", "in_short": "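Primary rat cortical neurons on 16-electrode MEA wells, exposed from plating day 0 through DIV 12, compound renewed at DIV 5 and 9 media changes. Mean interval between network-spike peaks recorded DIV 5, 7, 9, 12; collapsed as trapezoidal AUC, fitted downward versus DMSO.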"}, "[10]": {"experiment": "CCTE_Shafer_MEA_dev_network_spike_number: CCTE's Neural Network Formation Assay for Number of Network Spikes, Shafer Lab (AID 2284048)", "in_short": "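Extracellular recordings from 16-electrode wells track network formation in rat cortical cultures under continuous treatment from plating. The endpoint is network spike number, expressed as AUC across DIV 5–12 relative to DMSO vehicle.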"}, "[11]": {"experiment": "CCTE_Shafer_MEA_dev_network_spike_peak: CCTE's Neural Network Formation Assay for Mean Number of Electrodes in Network Spike, Shafer Lab (AID 2284049)", "in_short": "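Continuous 12-day exposure of rat cortical cultures, starting at plating, on MEA plates. Endpoint: electrodes participating in network-spike peaks, AUC across DIV 5–12, DMSO as negative control.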"}, "[12]": {"experiment": "CCTE_Shafer_MEA_dev_spike_duration_mean: CCTE's Neural Network Formation Assay for Mean Spike Duration, Shafer Lab (AID 2284051)", "in_short": "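Primary rat cortical neurons on 16-electrode MEA wells (PEI-coated, laminin in plating drop), exposed from plating through DIV 12 with compound renewed at DIV 5 and 9. Mean network-spike duration recorded DIV 5, 7, 9, 12; trapezoidal AUC across days, DMSO baseline.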"}, "[13]": {"experiment": "CCTE_Shafer_MEA_dev_network_spike_duration_std: CCTE's Neural Network Formation Assay for Standard Deviation of Network Spike Duration, Shafer Lab (AID 2284052)", "in_short": "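Primary rat cortical neurons on PEI-coated 16-electrode MEA wells, exposed from plating day 0 through day 12 with compound renewed at DIV 5 and 9. Network spike duration SD recorded on days 5, 7, 9, 12, collapsed as trapezoidal AUC; loss-of-signal fit versus DMSO.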"}, "[14]": {"experiment": "CCTE_Shafer_MEA_dev_per_network_spike_spike_number_mean: CCTE's Neural Network Formation Assay for Mean Number of Spikes in a Network Spike, Shafer Lab (AID 2284053)", "in_short": "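Primary rat cortical neurons on 48-well, 16-electrode MEA plates were exposed from plating to DIV 12, with dosing renewed on DIV 5 and 9. Spikes per network spike (0.05 s peak window) were recorded on DIV 5, 7, 9 and 12 and collapsed as trapezoidal AUC versus DMSO.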"}, "[15]": {"experiment": "CCTE_Shafer_MEA_dev_per_network_spike_spike_percent: CCTE's Neural Network Formation Assay for Percent of Spikes in a Network Spike, Shafer Lab (AID 2284054)", "in_short": "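Developing networks of rat cortical neurons are dosed at day 0 and recorded extracellularly four times up to day 12. The endpoint is the area under the curve of percent spikes in network spikes, fitted in the negative direction relative to DMSO.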"}, "[16]": {"experiment": "CCTE_Shafer_MEA_dev_LDH: CCTE's Lactate Dehydrogenase Assay for Cytotoxicity in the Neural Network Formation Assay, Shafer Lab (AID 2284068; active means hit-call score of the fitted dose curve at least 0.9, where 1 is the maximum)", "in_short": "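Primary rat cortical neurons were plated on PEI/laminin MEA plates and exposed from day 0 for twelve days, with compound renewed at DIV 5 and 9. Cytotoxicity was determined by spectrophotometric LDH assay relative to DMSO.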"}, "[17]": {"experiment": "CCTE_Shafer_MEA_dev_correlation_coefficient_mean: CCTE's Neural Network Formation Assay for Mean Correlation Coefficient, Shafer Lab (AID 2284093)", "in_short": "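Spontaneous activity recorded on days 5, 7, 9 and 12 post-plating; pairwise spike correlations are averaged across active electrodes and collapsed to an area-under-curve. Rat cortical cultures are dosed from plating through 12 days, with compound renewed at media changes.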"}, "[18]": {"experiment": "UKN2_HCS_IMR90_neural_migration: University of Konstanz (UKN) Leist Lab Neural Crest Cell Migration Assay in human induced IMR90 Pluripotent Stem Cells (UKN2) (AID 2284204)", "details": "actives raise or lower the signal", "in_short": "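Using a 96-well stopper format with PLO/laminin/fibronectin coating, neural crest cells from iPSC migrate in cytokine-supplemented N2-S medium; after 24 h, chemicals are applied for a further 24 h, then cells are imaged after dye staining.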"}, "[19]": {"experiment": "IUF_NPC1b_proliferation_BrdU_72hr: Leibniz Research Institute for Environmental Medicine (IUF) 72-hour Neural Progenitor Cell Bromodeoxyuridine (BrdU) Proliferation Assay (NPC1b) (AID 2284207)", "in_short": "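Neural progenitor spheres of human fetal origin are treated for three days; BrdU added for the last 16 h is quantified by luminescence ELISA, with DMSO as baseline and EGF/FGF omission as positive control.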"}, "[20]": {"experiment": "IUF_NPC1a_proliferation_area_72hr: Leibniz Research Institute for Environmental Medicine (IUF) 72-hour Neural Progenitor Cell Proliferation Area Assay (NPC1a) (AID 2284208)", "in_short": "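Proliferation is scored as sphere area gain in primary human fetal neural progenitors treated for 72 h in EGF/FGF-containing medium. Viability, LDH and BrdU readouts come from the same wells.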"}, "[21]": {"experiment": "IUF_NPC1_viability_72hr: Viability Assessment at 72 hours in the Leibniz Research Institute for Environmental Medicine (IUF) Neural Progenitor Cell Proliferation Assay (NPC1) (AID 2284209)", "in_short": "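Three-day continuous exposure of human neural progenitor spheres under EGF/FGF-driven proliferation; cell viability scored by alamar blue signal versus DMSO.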"}, "[22]": {"experiment": "CCTE_Mundy_HCI_Cortical_Synap_Neur_Matur_NeuriteSpotCountPerNeuriteLength: CCTE's Synaptogenesis and Neurite Maturation Assay in rat cortical cells for Neurite Spot Count per Neurite Length, Mundy Lab (AID 2284210)", "in_short": "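Neurite-associated synapse density (synaptophysin puncta per unit neurite length) is measured by fluorescence high-content imaging in rat cortical cultures treated from DIV 7 and fixed at DIV 12, with DMSO as negative control.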"}},
  "note": "Records with an inconclusive call do not appear. Activity calls are given as the source filed them. How the source made its calls, unless noted: active means hit-call score of the fitted dose curve at least 0.9, where 1 is the maximum; inactive means score below 0.9.",
  "data": [
    {"smiles": "CCc1ccccc1", "values": [
      {"measurement": "outcome", "setting": "[1]", "value": "inactive"},
      {"measurement": "outcome", "setting": "[2]", "value": "inactive"},
      {"measurement": "outcome", "setting": "[3]", "value": "inactive"},
      {"measurement": "outcome", "setting": "[4]", "value": "inactive"},
      {"measurement": "outcome", "setting": "[5]", "value": "inactive"},
      {"measurement": "outcome", "setting": "[6]", "value": "inactive"},
      {"measurement": "outcome", "setting": "[7]", "value": "inactive"},
      {"measurement": "outcome", "setting": "[8]", "value": "inactive"},
      {"measurement": "outcome", "setting": "[9]", "value": "inactive"},
      {"measurement": "outcome", "setting": "[10]", "value": "inactive"},
      {"measurement": "outcome", "setting": "[11]", "value": "inactive"},
      {"measurement": "outcome", "setting": "[12]", "value": "inactive"},
      {"measurement": "outcome", "setting": "[13]", "value": "inactive"},
      {"measurement": "outcome", "setting": "[14]", "value": "inactive"},
      {"measurement": "outcome", "setting": "[15]", "value": "inactive"},
      {"measurement": "AC50", "setting": "[16]", "value": "0.299 µM (active)"},
      {"measurement": "outcome", "setting": "[17]", "value": "inactive"},
      {"measurement": "outcome", "setting": "[18]", "value": "inactive"},
      {"measurement": "AC50", "setting": "[19]", "value": "12.7 µM (active)"},
      {"measurement": "outcome", "setting": "[20]", "value": "inactive"},
      {"measurement": "outcome", "setting": "[21]", "value": "inactive"},
      {"measurement": "outcome", "setting": "[22]", "value": "inactive"}
    ]}
  ]
}
